Measurements: the supplement of paper PMC13380429

These molecules were tested on Vero E6 infected with SARS-CoV-2 (assay: SARS-CoV-2 infection rate relative to infected DMSO; higher = more infection, active = 60 or less). Settings: 24 h.

Row | Compound | SARS-CoV-2 infection rate
1 | CCCn1c(=O)c2nc(-c3ccccc3)[nH]c2n(CCC)c1=O [1,3-dipropyl-8-phenylxanthine] (10 µM) | 104% (inactive)
2 | CCCCCCN(CCCCCC)C(=O)Cc1c(-c2ccc(Cl)cc2)[nH]c2ccc(Cl)cc12 (10 µM) | 103% (inactive)
3 | N#CC(C#N)=Cc1ccc(O)c(O)c1 [tyrphostin-AG-18] (10 µM) | 100% (inactive)
4 | CS(=O)(=O)c1cc(F)cc2c3c(n(Cc4ccc(Cl)cc4)c12)[C@@H](CC(=O)O)CC3 [laropiprant] (10 µM) | 106% (inactive)
5 | O=C1CCCCCCCCCCCCCCO1 [oxacyclohexadecan-2-one] (10 µM) | 106% (inactive)
6 | C#C[C@]1(O)CC[C@H]2[C@@H]3CCc4cc(OC5CCCC5)ccc4[C@H]3CC[C@@]21C [quinestrol] (10 µM) | 102% (inactive)
7 | CN1[C@@H]2CC[C@H]1C[C@@H](OC(=O)N1Cc3ccccc3NC1=O)C2 (10 µM) | 108% (inactive)
8 | Clc1ccc(COC(Cn2ccnc2)c2ccc(Cl)cc2Cl)cc1 (stereo not given) [econazole] (10 µM) | 101% (inactive)
9 | CC(C)(O)CS(=O)(=O)Nc1ccc2c(c1)CCN(C(=O)COc1cccnc1)C2 [Nampt-IN-1] (10 µM) | 104% (inactive)
10 | CCCCOc1c(C(=O)c2c(F)cc(C)cc2F)c[nH]c2nncc1-2 (10 µM) | 104% (inactive)
